Experimental data reported in PubChem BioAssay (NCATS).
Records with an inconclusive call do not appear. A number with no mark means an inactive call. Calls come from the whole dose curve; as a rule, active = well fitted inhibition curve with a large enough effect; inconclusive = small, poorly fitted or top-dose-only effect; inactive = flat fitted curve, though single readings scatter.

target: Luciferin 4-monooxygenase (Photinus pyralis) (UniProt P08659); assay: Biochemical firefly luciferase enzyme assay for NPC (AID 624030);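 note: 0% = DMSO and -100% = full luciferase inhibition by PTC124 control; nearly all actives have a fitted effect of over 70% in size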; settings: purified P. pyralis luciferase, luminescence, 5 min; series mostly up to 58.6 µM; activity change, negative = inhibition: at the top concentration
Sequence (P08659 whole entry, looked up): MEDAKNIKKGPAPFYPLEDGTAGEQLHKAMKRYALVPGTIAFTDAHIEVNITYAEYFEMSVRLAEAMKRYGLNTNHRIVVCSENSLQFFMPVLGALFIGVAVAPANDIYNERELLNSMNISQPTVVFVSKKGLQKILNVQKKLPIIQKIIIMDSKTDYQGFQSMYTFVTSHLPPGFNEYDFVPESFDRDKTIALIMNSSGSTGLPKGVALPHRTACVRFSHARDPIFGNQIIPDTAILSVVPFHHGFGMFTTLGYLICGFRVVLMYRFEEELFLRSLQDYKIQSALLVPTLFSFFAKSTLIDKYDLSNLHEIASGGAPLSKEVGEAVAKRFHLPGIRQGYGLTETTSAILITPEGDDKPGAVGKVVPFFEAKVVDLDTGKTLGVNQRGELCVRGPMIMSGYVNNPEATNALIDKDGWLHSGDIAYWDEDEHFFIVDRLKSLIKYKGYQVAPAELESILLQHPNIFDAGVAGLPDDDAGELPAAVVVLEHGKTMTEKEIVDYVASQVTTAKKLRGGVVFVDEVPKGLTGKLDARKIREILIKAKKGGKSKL
Source text: Charcot-Marie-Tooth-Association [CMTA] National Center for Advancing Translational Sciences [NCATS] Charcot-Marie-Tooth (CMT) disease was first characterized by Jean-Martin Charcot and Pierre Marie in France and, independently, by Howard Henry Tooth in England in 1886. CMT is one of the most common inherited neurological diseases, affecting approximately 1 in 2,500 Americans. […] The most prevalent type of CMT is known as CMT1A and caused by a duplication of the PMP22 gene which leads to over-expression of this protein. PMP22 is a glycosylated intrinsic membrane protein accounting for 2-5% of the myelin protein content, and its over-expression results in demyelination and subsequently axonal loss. A pair of cellular transcription-based assays was developed in the S16 rat Schwann cell lines (Hai, M., et al., 2002) stably transfected with orthogonal reporters - firefly luciferase (Fluc) and beta-lactamase (beta-Lac) - whose expression is driven by an intronic regulatory element of the PMP22 gene (Jones, E.A., et al., 2011) to recapitulate endogenous expression of PMP22. A comprehensive library of approved drugs, the NCGC Pharmaceutical Collection (Huang, R., et al., 2011), was screened in the cross-validating platform of the orthogonal reporter assays to identify drug modulators inhibitory towards PMP22 expression. A set of counter-screens was devised to address non-specific activity of the library. An ATP-dependent CellTiter-Glo assay (developed by Promega Corp) was utilized to control cell viability. In addition, biochemical Fluc enzyme assay was performed to assess direct inhibition of the Fluc enzymatic activity. References Hai, M., Muja, N., DeVries, G.H., Quarles, R.H. and Patel, P.I. Comparative analysis of Schwann cell lines as model systems for myelin gene transcription studies. J Neurosci Res, 2002. 69(4): pp 497-508 Huang, R., Southall, N., Wang, Y., Yasgar A., Shinn P., Jadhav, A. , Nguyen, D.-T. and Austin, C.P., The NCGC pharmaceutical collection: a comprehensive resource of clinically approved drugs enabling repurposing and chemical genomics. Sci Transl Med, 2011. 3(80): p. 80ps16.
Compounds were transferred to the plates in 23nl, and one microliter/well luciferase enzyme-buffer solution (10 nM P. pyralis luciferase and 50 mM Tris Acetate final concentrations) was dispensed yielding a final reaction volume of […]. Luciferase luminescence was measured by a ViewLux plate reader within 5 minutes of enzyme-buffer addition. The % activity was determined by normalizing to the average readings of PTC124 (a positive control) relative to DMSO (0% Activity). The concentration-effect curves were then classified based on curve quality (r2), response magnitude and degree of measured activity.

SMILES	activity change, negative = inhibition
COc1ccnc(CS(=O)c2nc3ccc(OC(F)F)cc3[nH]2)c1OC (stereo not drawn)	-5.19%
CN1CC(=O)N2C(Cc3c([nH]c4ccccc34)[C@H]2c2ccc3c(c2)OCO3)C1=O (stereo partly drawn)	0.692%
CCC[C@H](N[C@@H](C)C(=O)N1[C@@H]2CCCC[C@H]2C[C@H]1C(=O)O)C(=O)OCC	-2.89%
CC(C)CN(C[C@@H](O)[C@H](Cc1ccccc1)NC(=O)O[C@H]1CO[C@H]2OCC[C@H]21)S(=O)(=O)c1ccc(N)cc1	0.555%
NCC1CCC(C(=O)O)CC1 (stereo not drawn)	0.555% [at 24.9 µM]
CC(C)(CO)[C@@H](O)C(=O)NCCC(=O)O	-0.121%
CS(=O)(=O)c1ccc(C2=C(c3ccccc3)C(=O)OC2)cc1	4.37%
CCCCCCCCCCCCCCCC(=O)O[C@H]1[C@@H](O)[C@@H](O)[C@@H]([C@H](NC(=O)[C@@H]2C[C@@H](CCC)CN2C)[C@H](C)Cl)O[C@@H]1SC	-0.487%
O=C(CCCN1CCN(c2ccc(F)cc2)CC1)NC1c2ccccc2CSc2ccccc21 (stereo not drawn)	-0.625%
O=C1C(CCC(O)c2ccc(F)cc2)C(c2ccc(O)cc2)N1c1ccc(F)cc1 (stereo not drawn)	0.514%
CC[C@]1(O)C[C@H]2CN(CCC3=c4ccccc4=N[C]3[C@@](C(=O)OC)(c3cc4c(cc3OC)N(C)[C@H]3[C@@](O)(C(N)=O)[C@H](O)[C@]5(CC)C=CCN6CC[C@]43[C@@H]65)C2)C1	-0.749%
O=C(O)c1nc(=O)[nH]c(=O)[nH]1	-0.362%
N#Cc1c(N(CC(=O)O)CC(=O)O)sc(C(=O)O)c1CC(=O)O	-0.0949%
COc1c(C)c2c(c(O)c1CC=C(C)CCC(=O)OCCN1CCOCC1)C(=O)OC2	18.5%
CN(C)CCN(Cc1ccc(Cl)cc1)c1ccccn1	3.19% [at 24.9 µM]
CC[C@@H]([C@H](C)O)n1ncn(-c2ccc(N3CCN(c4ccc(OCC5CO[C@@](Cn6cncn6)(c6ccc(F)cc6F)C5)cc4)CC3)cc2)c1=O (stereo partly drawn)	-5.03%
Cc1cc2nc3c(=O)[nH]c(=O)nc-3n(CC(O)C(O)C(O)CO)c2cc1C (stereo not drawn)	-16.8%
Fc1ccc(C(c2ccc(F)cc2)N2CCN(CC=Cc3ccccc3)CC2)cc1	13%
COc1cc2c(cc1OC)CC(=O)N(CCCN(C)C[C@H]1Cc3cc(OC)c(OC)cc31)CC2	-1.57%
O=C1CN2Cc3c(ccc(Cl)c3Cl)N=C2N1	-0.881%
Clc1ccc(COC(Cn2ccnc2)c2ccc(Cl)cc2Cl)c(Cl)c1 (stereo not drawn)	2.62% [at 24.9 µM]
CCC(=O)OCC(=O)[C@@]1(OC(=O)CC)[C@@H](C)C[C@@H]2[C@H]3CCC4=CC(=O)C=C[C@]4(C)[C@@]3(F)[C@@H](O)C[C@@]21C	-1.43%
NS(=O)(=O)c1cc(Cl)c(Cl)c(S(N)(=O)=O)c1	0.542% [at 24.9 µM]
C[C@@H](O[C@H]1OCCN(Cc2n[nH]c(=O)[nH]2)[C@@H]1c1ccc(F)cc1)c1cc(C(F)(F)F)cc(C(F)(F)F)c1	-2.33%
CN1CCN2c3ncccc3Cc3ccccc3C2C1 (stereo not drawn)	1.96%
CCCCC(F)(F)[C@@]1(O)CC[C@H]2[C@H](CC(=O)[C@@H]2CCCCCCC(=O)O)O1	2.49%
CC[C@H]1OC(=O)[C@H](C)[C@@H](O[C@H]2C[C@@](C)(OC)[C@@H](O)[C@H](C)O2)[C@H](C)[C@@H](O[C@@H]2O[C@H](C)C[C@H](N(C)C)[C@H]2O)[C@](C)(O)C[C@H](C)C(=NOCOCCOC)[C@H](C)[C@@H](O)[C@]1(C)O	3.36%
C=C1c2cccc(O)c2C(O)=C2C(=O)[C@@]3(O)C(O)=C(C(N)=O)C(=O)[C@@H](N(C)C)[C@@H]3[C@@H](O)[C@H]12	-13.2% [at 24.9 µM]
